# Test results: PubChem BioAssay (EPA / NIEHS)
# Results filed as inconclusive are left out. Calls of active or inactive are those of the source. How the source made its calls, unless noted: active means hit-call score of the fitted dose curve at least 0.9, where 1 is the maximum; inactive means score below 0.9.
# Assays:
# [1] = CCTE_Shafer_MEA_acute_LDH: CCTE's Lactate Dehydrogenase Assay for Cytotoxicity in the Neural Acute Assay, Shafer Lab (AID 2284086; active means hit-call score of the fitted dose curve at least 0.9, where 1 is the maximum;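 further: active means LDH release rises above DMSO vehicle level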)
# Summary of the method: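 Primary rat cortical neurons on 48-well MEA plates, treated on day 13 or 15 post-plating. After the 40-min recording with compound, medium LDH release was read by absorbance at 490 nm. Gain of signal was fitted against DMSO negative control.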
# [2] = CCTE_Shafer_MEA_dev_mutual_information_norm: CCTE's Neural Network Formation Assay for Mutual Information Normalization, Shafer Lab (AID 2284091)
# Summary of the method: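 Primary rat cortical neurons on PEI-coated 48-well MEA plates, 1.5 x 10^5 cells/well, exposed from day 0 through day 12 with re-dosing at DIV 5 and 9. Mutual information between electrodes recorded days 5, 7, 9, 12; trapezoidal AUC, loss-of-signal fit versus DMSO.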
# [3] = UKN4_HCS_LUHMES_neurite_outgrowth: University of Konstanz (UKN) Leist Lab Neurite Outgrowth Assay in human LUHMES cells (UKN4) (AID 2284206); conditions: actives raise or lower the signal
# Summary of the method: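 LUHMES neuronal precursors differentiated 2 days, replated without cAMP/GDNF, then exposed to chemicals for 24 h. Neurite area imaged by high-content microscopy after calcein-AM staining; Hoechst H-33342 marks viability. Bidirectional fit versus DMSO.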
# [4] = IUF_NPC1b_proliferation_BrdU_72hr: Leibniz Research Institute for Environmental Medicine (IUF) 72-hour Neural Progenitor Cell Bromodeoxyuridine (BrdU) Proliferation Assay (NPC1b) (AID 2284207)
# Summary of the method: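 BrdU luminescence ELISA quantified DNA synthesis over the last 16 h of a 72 h exposure, fitted against DMSO. Primary hNPC spheres from gestational week 16-19 cortex grown with EGF/FGF at 37C, pH 7.2-7.6.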
# [5] = IUF_NPC1a_proliferation_area_72hr: Leibniz Research Institute for Environmental Medicine (IUF) 72-hour Neural Progenitor Cell Proliferation Area Assay (NPC1a) (AID 2284208)
# Summary of the method: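 Read-out: increase in sphere area over 72 h by automated phase-contrast imaging, fitted in positive direction versus DMSO baseline. One hNPC sphere (0.25-0.35 mm) per well in EGF/FGF medium; growth-factor withdrawal served as positive control.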
# [6] = IUF_NPC1_viability_72hr: Viability Assessment at 72 hours in the Leibniz Research Institute for Environmental Medicine (IUF) Neural Progenitor Cell Proliferation Assay (NPC1) (AID 2284209)
# Summary of the method: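 Human fetal-cortex neural progenitor spheres (0.25–0.35 mm, one per well) grown in EGF/FGF proliferation medium at 37C, pH 7.2-7.6, exposed 72 h without renewal; viability read as alamar blue resazurin-to-resorufin fluorescence relative to DMSO.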
# [7] = CCTE_Mundy_HCI_Cortical_Synap_Neur_Matur_NeuriteSpotCountPerNeuriteLength: CCTE's Synaptogenesis and Neurite Maturation Assay in rat cortical cells for Neurite Spot Count per Neurite Length, Mundy Lab (AID 2284210)
# Summary of the method: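 Rat primary cortical cultures, AraC added at DIV 5 to suppress glia; chemical exposure from DIV 7 to DIV 12. Fixed cells stained for MAP2 and synaptophysin plus Hoechst; synaptophysin puncta per neurite length quantified by high-content imaging, relative to DMSO.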
# [8] = CCTE_Mundy_HCI_Cortical_Synap_Neur_Matur_BPCount: CCTE's Synaptogenesis and Neurite Maturation Assay in rat cortical cells for Branch Point Count, Mundy Lab (AID 2284211)
# Summary of the method: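 Branch point number is quantified by automated imaging of fluorescently labelled neurites and synapses in rat primary cortical neurons exposed from DIV 7 to DIV 12. Activity is analysed relative to DMSO negative control.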
# [9] = CCTE_Mundy_HCI_Cortical_NOG_NeuriteCount: CCTE's Neurite Outgrowth Assay in rat cortical cells for Neurite Count, Mundy Lab (AID 2284212);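 further: cells fixed about two days after chemical exposure began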
# Summary of the method: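 Neurite number per cell from high-content imaging of betaIII-tubulin immunostaining, with Hoechst nuclear counterstain.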
# [10] = CCTE_Mundy_HCI_Cortical_Synap_Neur_Matur_NeuriteLength: CCTE's Synaptogenesis and Neurite Maturation Assay in rat cortical cells for Neurite Length, Mundy Lab (AID 2284214)
# Summary of the method: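 Rat primary cortical cells were plated, treated with AraC at DIV 5 to arrest glial growth, then chemical-dosed with media change at DIV 7 through DIV 12. Fixed cells stained for MAP2, synaptophysin and Hoechst; neurite length quantified by high-content imaging.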
# [11] = CCTE_Mundy_HCI_Cortical_Synap_Neur_Matur_NeuriteSpotCountPerNeuron: CCTE's Synaptogenesis and Neurite Maturation Assay in rat cortical cells for Neurite Spot Count per Neuron Count, Mundy Lab (AID 2284215)
# Summary of the method: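 Rat primary cortical cells received AraC at DIV 5, then chemicals with a media change at DIV 7, and were fixed at DIV 12. Synaptophysin puncta on MAP2-stained neurites per neuron were counted by high-content imaging, fitted relative to DMSO.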
# [12] = CCTE_Mundy_HCI_Cortical_Synap_Neur_Matur_SynapseCount: CCTE's Synaptogenesis and Neurite Maturation Assay in rat cortical cells for Synapse Count, Mundy Lab (AID 2284218)
# Summary of the method: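 Rat primary cortical cells in 96-well plates received AraC at DIV 5 and were dosed with chemicals at DIV 7 with media change, through DIV 12 (288.33 h). Synapses per neuron counted by high-content imaging of MAP2/synaptophysin/Hoechst staining, versus DMSO baseline.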
# [13] = CCTE_Mundy_HCI_Cortical_Synap_Neur_Matur_NeuriteCount: CCTE's Synaptogenesis and Neurite Maturation Assay in rat cortical cells for Neurite Count, Mundy Lab (AID 2284222);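 further: exposure from day 7 to day 12 in vitro with readout at day 12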
# Summary of the method: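 Rat cortical neurons, 96-well; AraC DIV 5; chemical + media change DIV 7; end DIV 12. Fix PFA/Hoechst, anti-MAP2 + anti-synaptophysin IF. HCI neurite count vs DMSO baseline.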
# [14] = CCTE_Mundy_HCI_Cortical_Synap_Neur_Matur_CellBodySpotCount: CCTE's Synaptogenesis and Neurite Maturation Assay in rat cortical cells for Cell Body Spot Count, Mundy Lab (AID 2284223)
# Summary of the method: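 Rat primary cortical cultures received AraC at DIV 5 to arrest glia, were dosed with chemical at DIV 7 with media change, and were fixed at DIV 12 (288.33 h). Synaptophysin puncta on MAP2-positive cell bodies per neuron were counted by high-content imaging versus DMSO.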
# [15] = CCTE_Mundy_HCI_hNP1_Pro_ResponderAvgInten: CCTE's Proliferation Assay in human neuroprogenitor cells, Mundy Lab (AID 2284224; active means hit-call score of the fitted dose curve at least 0.9, where 1 is the maximum;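 further: human neural progenitor cells hNP1 derived from WA09 embryonic stem cells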)
# Summary of the method: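 Proliferation read as average intensity of BrdU-positive cells, imaged at 26.25 h post-dosing: chemical exposure started after 40–44 h culture, BrdU during final 4 h, paraformaldehyde fixation. Positive-direction fit relative to DMSO.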
# [16] = UKN4_HCS_LUHMES_cell_viability: Viability Assessment in the University of Konstanz (UKN) Leist Lab Neurite Outgrowth Assay in human LUHMES cells (UKN4) (AID 2284232)
# Summary of the method: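 LUHMES cells differentiated 2 days, replated without cAMP/GDNF, then exposed to compounds for 24 h from attachment. Viability read by high-content fluorescence imaging after 30 min live-staining with H-33342 and calcein-AM; bidirectional fit relative to DMSO baseline.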
# [17] = CCTE_Mundy_HCI_Cortical_NOG_NeuronCount: CCTE's Neurite Outgrowth Assay in rat cortical cells for Neuron Count, Mundy Lab (AID 2284236; active means hit-call score of the fitted dose curve at least 0.9, where 1 is the maximum;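 further: neurons counted by imaging betaIII-tubulin and Hoechst stained cortical cells; cells exposed to compound for about 48 hours before fixation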)
# Summary of the method: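 Read-out: neuron number by high-content imaging of betaIII-tubulin (Alexa Fluor-488) and Hoechst-labelled rat primary cortical cells.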
# [18] = CCTE_Mundy_HCI_Cortical_NOG_BPCount: CCTE's Neurite Outgrowth Assay in rat cortical cells for Branch Point Count, Mundy Lab (AID 2284237);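 further: branch points counted about two days after chemical exposure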
# Summary of the method: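 Measured 50.33 h after dosing, this morphology endpoint uses rat primary cortical cultures labelled for betaIII-tubulin. Branch points are quantified by high-content imaging, with DMSO as negative control and baseline.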
# [19] = CCTE_Mundy_HCI_hNP1_Casp3_7: CCTE's Caspase-Glo 3/7 Assay in human neuroprogenitor cells for Apoptosis, Mundy Lab (AID 2284240)
# Summary of the method: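 Luminescent caspase-3/7 readout, 26.5 h post-dose, in human neural progenitor cells from WA09 embryonic stem cells. Cells grew 40–44 h at 37 °C, 5% CO2 before chemical addition. Activity analysed as signal increase over DMSO baseline.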
# [20] = CCTE_Mundy_HCI_hNP1_CellTiter: CCTE's Cell Titer-Glo 2 Assay in human neuroprogenitor cells for Viability, Mundy Lab (AID 2284241; active means hit-call score of the fitted dose curve at least 0.9, where 1 is the maximum)
# Summary of the method: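 Viability read as luminescent ATP content (CellTiter-Glo, 30 min room temperature) twenty-four hours after dosing, relative to DMSO. Cells: WA09-derived hNP1 neuroprogenitors on poly-L-ornithine/laminin, plated 40 to 44 hours before chemical.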
# [21] = IUF_NPC2c_oligodendrocyte_migration_120hr: Leibniz Research Institute for Environmental Medicine (IUF) 120-hour Neural Progenitor Cell Migration Assay for Oligodendrocyte Migration (NPC2c) (AID 2284297);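 further: O4-positive oligodendrocyte migration distance divided by radial glia migration distance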
# Summary of the method: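 Human fetal cortex-derived neural progenitor spheres (0.3 mm) were plated on poly-D-lysine/laminin in N2 differentiation medium and exposed to 7 concentrations for 120 h, with half-medium renewal at day 3. Oligodendrocyte migration distance was normalized to radial glia migration, relative to DMSO.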
# [22] = IUF_NPC2a_radial_glia_migration_120hr: Leibniz Research Institute for Environmental Medicine (IUF) 120-hour Neural Progenitor Cell Migration Assay for Radial Glia Migration (NPC2a) (AID 2284298)
# Summary of the method: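 Single 0.3 mm primary human fetal-cortex (GW 16-19) NPC spheres were plated on poly-D-lysine/laminin in N2 differentiation medium and exposed from day 0 for 120 h, half-medium refreshed day 3. Migration distance came from Hoechst nuclei-density imaging, relative to DMSO.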
# [23] = IUF_NPC2a_radial_glia_migration_72hr: Leibniz Research Institute for Environmental Medicine (IUF) 72-hour Neural Progenitor Cell Migration Assay for Radial Glia Migration (NPC2a) (AID 2284299)
# Summary of the method: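 Human fetal cortex (GW 16-19) neural progenitor spheres, 0.3 mm, plated on poly-D-lysine/laminin in N2 differentiation medium with compound from day 0. Radial glia migration distance (um, sphere core edge to migration edge) measured manually in four directions on 72 h brightfield images; well mean used.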
# [24] = IUF_NPC2b_neuronal_migration_120hr: Leibniz Research Institute for Environmental Medicine (IUF) 120-hour Neural Progenitor Cell Migration Assay for Neuron Migration (NPC2b) (AID 2284300)
# Summary of the method: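 Primary human fetal cortex neural progenitor spheres (0.3 mm) plated on poly-D-lysine/laminin in N2 differentiation medium, exposed 120 h with half-medium refresh at day 3. TUBB3-stained neuron distance from sphere core, normalized to radial glia migration, versus DMSO.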
# [25] = IUF_NPC3_neuronal_differentiation_120hr: Leibniz Research Institute for Environmental Medicine (IUF) 120-hour Neuronal Differentiation Assay (NPC3) (AID 2284301)
# Summary of the method: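 Human fetal (GW 16-19) neural progenitor spheres (0.3 mm) plated on poly-D-lysine/laminin in N2 differentiation medium, exposed 120 h at 37C with half-medium renewal day 3; 7 concentrations. TUBB3+ cells as % of Hoechst nuclei, CNN-identified; DMSO baseline.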
# [26] = IUF_NPC4_neurite_area_120hr: Leibniz Research Institute for Environmental Medicine (IUF) 120-hour Neuronal Morphology Assay for Neurite Area (NPC4) (AID 2284305; active means hit-call score of the fitted dose curve at least 0.9, where 1 is the maximum)
# Summary of the method: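 Human fetal neural progenitor spheres (0.3 mm) plated on poly-D-lysine/laminin in N2 differentiation medium, exposed 120 h (7 concentrations, DMSO ≤0.1%, half-medium refresh day 3). Fixed, TUBB3 immunostained; mean neurite area per neuron by Omnisphero skeletonization.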
# [27] = IUF_NPC2-5_cytotoxicity_72hr: Cytotoxicity Assessment at 72 hours in the Leibniz Research Institute for Environmental Medicine (IUF) Neural Progenitor Cell Migration and Differentiation Assay for Cytotoxicity (NPC2-5) (AID 2284306; active means hit-call score of the fitted dose curve at least 0.9, where 1 is the maximum;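 further: LDH release into supernatant measured by resorufin fluorescence marking membrane damage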)
# Summary of the method: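 Human fetal primary neural progenitor spheres (0.3 mm) plated on poly-D-lysine/laminin in N2 differentiation medium, exposed from day 0 at 37C. LDH-dependent resazurin-to-resorufin fluorescence in supernatant at 72 h; 7 concentrations, DMSO at most 0.1%.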
# [28] = IUF_NPC2-5_cell_number_120hr: Cell Number Assessment at 120 hours in the Leibniz Research Institute for Environmental Medicine (IUF) Neural Progenitor Cell Migration and Differentiation Assay (NPC2-5) (AID 2284308);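 further: count of Hoechst-stained nuclei in migration zone around plated human neural progenitor spheres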
# Summary of the method: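 Primary human fetal neural progenitor spheres (GW 16-19, 0.3 mm) plated on poly-D-lysine/laminin in N2 differentiation medium, exposed from day 0 for 120 h with half-medium refresh at day 3; Hoechst-positive nuclei counted in migration area versus DMSO control.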
# [29] = IUF_NPC2-5_viability_120hr: Viability Assessment at 120 hours in the Leibniz Research Institute for Environmental Medicine (IUF) Neural Progenitor Cell Migration and Differentiation Assay (NPC2-5) (AID 2284312)
# Summary of the method: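 Human fetal neural progenitor spheres (0.3 mm) plated on poly-D-lysine/laminin in N2 differentiation medium, exposed 120 h with half-medium refresh at day 3. Viability by alamar blue resazurin fluorescence; 7 concentrations, DMSO max 0.1%.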
# [30] = CCTE_Mundy_HCI_iCellGluta_NOG_NeuriteLength: CCTE's Neurite Outgrowth Assay in iCellGluta cells for Neurite Length, Mundy Lab (AID 2284318; active means hit-call score of the fitted dose curve at least 0.9, where 1 is the maximum)
# Summary of the method: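 Automated high-content imaging of betaIII-tubulin (Alexa Fluor-488) and Hoechst-stained cells gave neurite length, normalized to the DMSO baseline.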
# [31] = IUF_NPC1_cytotoxicity_72hr: Cytotoxicity Assessment at 72 hours in the Leibniz Research Institute for Environmental Medicine (IUF) Neural Progenitor Cell Proliferation Assay (NPC1) (AID 2284332; active means hit-call score of the fitted dose curve at least 0.9, where 1 is the maximum;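 further: rising LDH signal means more cytotoxicity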)
# Summary of the method: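 Single human fetal cortex neural progenitor spheres (GW 16-19, 0.25-0.35 mm) in EGF/FGF proliferation medium were exposed to compound for 72 h at 37C without renewal. Medium LDH release was read as resorufin fluorescence and fitted as gain-of-signal.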
# [32] = CCTE_Mundy_HCI_iCellGluta_NOG_NeuriteCount: CCTE's Neurite Outgrowth Assay in iCellGluta cells for Neurite Count, Mundy Lab (AID 2284342; active means hit-call score of the fitted dose curve at least 0.9, where 1 is the maximum;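 further: chemical exposure about 48 hours starting 2 hours after plating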)
smiles,measurement,setting,value
O=C1CC2(CCCC2)CC(=O)N1CCCCN1CCN(c2ncccn2)CC1,outcome,[1],inactive
same,outcome,[2],inactive
same,AC50,[3],15.3 µM (active)
same,outcome,[4],inactive
same,outcome,[5],inactive
same,outcome,[6],inactive
same,outcome,[7],inactive
same,outcome,[8],inactive
same,AC50,[9],11.9 µM (active)
same,outcome,[10],inactive
same,outcome,[11],inactive
same,outcome,[12],inactive
same,outcome,[13],inactive
same,outcome,[14],inactive
same,outcome,[15],inactive
same,outcome,[16],inactive
same,outcome,[17],inactive
same,AC50,[18],9.79 µM (active)
same,outcome,[19],inactive
same,outcome,[20],inactive
same,outcome,[21],inactive
same,outcome,[22],inactive
same,outcome,[23],inactive
same,outcome,[24],inactive
same,outcome,[25],inactive
same,outcome,[26],inactive
same,outcome,[27],inactive
same,outcome,[28],inactive
same,outcome,[29],inactive
same,outcome,[30],inactive
same,outcome,[31],inactive
same,outcome,[32],inactive
